The panel holds about 83,000 compounds, 20% with a hit somewhere; the sample as a whole holds those more often.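 Plates (96-well) were seeded with cells, treated with compound at one concentration, and incubated for 48 hours before percent growth was determined.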 A number with no mark means an inactive call. Calls of active or inactive are those of the source. The calls were made as follows: active = growth percent below 10; inactive = the rest.
The compounds below were run on HL-60(TB) leukemia (assay: NCI-60 one-dose screen, 48 h (100 = growth as untreated, 0 = no growth, -100 = all killed)). Conditions: 10 µM unless noted.

Compound | growth
COc1ccc(Cn2cc3c(c2-c2cc(OC)c(OC)c(OC)c2)CCc2cnoc2-3)cc1N | 5.54% (active)
COc1ccc(-c2nc(Nc3cc(C)[nH]n3)c3ccccc3n2)cc1 | 41.4%
Cn1c(/C(C#N)=C/c2ccc3ccccc3c2)cc2ccccc21 | -6.93% (active)
CCOC(=O)C(Cc1ccccc1)n1c(O)c(C=Nc2ccc(C(=O)OCCN(CC)CC)cc2)sc1=O (stereo not given) | 97.8%
CC(O)CNC(Cc1ccccc1)c1ccc2c(c1)OCO2 (stereo not given) | 96.3%
Fc1cc2[nH]ncc2c2c3c(c(-c4cn[nH]c4)nc12)CCCC3 | -13.2% (active)
O=C(Nc1cccc(Cl)c1)c1ccc(Cl)cc1Cl | 92%
CN(C)CCOc1ccc(/C(=C(/CCCl)c2ccccc2)c2ccccc2)cc1 | -33% (active)
Cc1nc(O)cc(=O)[nH]1 | 97%
CCNC(=O)Oc1ccc(/C(=C(/C)Cc2ccc(OC)cc2)c2ccc(OCCN3CCCCCC3)cc2)cc1 | 38.1%
CCNS(=O)(=O)c1ccc(C)cc1 | 72%
CC1Cc2ccccc2O1 (stereo not given) | 102%
Cc1ccc2nc3c(nc2c1)-c1cccc2cccc-3c12 | 93.5%
Cc1ccc(C(=O)C(Br)C(Br)c2ccccc2)cc1 (stereo not given) | 45.1%
Cc1cn([C@]2(CF)O[C@H](CO)C2C)c(=O)[nH]c1=O (stereo not given in full) | 105%
CC/C=C\C[C@H](O)C/C=C1/C(=O)C=C[C@@H]1C/C=C\CCCC(=O)NC | -27.2% (active)
O=c1oc2ccc(Cl)cc2c(=O)n1-c1ccc(Cl)cc1F | -44.5% (active)
CN(C)CCOc1ccc2c(c1)C(=O)/C(=C\c1ncc([N+](=O)[O-])n1C)C2 | -51.8% (active)
Cc1cccc(-c2cc(O)c(C(=O)N3CCOCC3)s2)c1 | 24.5%
CC(C)OC(=O)NNC(=O)c1ccncc1 | 85.2%

Compound | growth
O=C1/C(=C/c2ccc(C(F)(F)F)cc2)COc2ccc(O)c(O)c21 | -26.1% (active)
Cc1ccc2cc3c(N)c4c(C)ccc(C)c4nc3nc2c1 | 12.6%
COc1ccc(-c2nc(N3CCN(C(=O)C4CCCCC4)CC3)c3c4c(sc3n2)CCCC4)cc1 | 39%
O=NN(CCCl)C(=O)NCc1ccc(-c2ccc(CNC(=O)N(CCCl)N=O)cc2)cc1 | 88.6%
Oc1c(Cl)cc(Cl)c2ccc(Cn3cc(-c4cccc(C(F)(F)F)c4)nn3)nc12 | -18.9% (active)
COc1ccc(C2c3ccccc3NC(=O)N2C2CCN(C)CC2)c(OC)c1 (stereo not given) | 92.7%
O=CN/N=C/c1ccc(Cl)c([N+](=O)[O-])c1 | 11.1%
Cc1cc2c(-c3nc4ccccc4[nH]3)c(O)c(O)cc2c(O)c1-c1c(C)cc2c(-c3nc4ccccc4[nH]3)c(O)c(O)cc2c1O | -11.2% (active)
CNS(=O)(=O)c1ccc(Cl)c(Cl)c1 | 137%
C[n+]1ccccc1/C=C/c1ccc2cccc(O)c2n1 | 79.2%
C=CCCCCCCCCC(=O)OC(C)C | 117%
COc1cc([C@@H]2c3cc4c(cc3[C@H](O)[C@H]3COC(=O)[C@H]23)OCO4)cc(OC)c1OC | -50.2% (active)
CCN(CC)CCC(CNc1ccnc2cc(Cl)ccc12)c1ccc(O)cc1 (stereo not given) | -1.95% (active)
CCOC(=O)C1=C(C)N=c2s/c(=C\c3cc(Cl)ccc3O)c(=O)n2C1c1ccc(OC)cc1 (stereo not given) | 98%
N=C(N)c1ccc(-c2ccc(-c3cccs3)s2)s1 | -62% (active)
CCCc1cc(CCC)n2nc(N)nc2n1 | 105%
O=c1cc(-c2ccccc2)[nH]c2c1CCCC2 | 19.1%
COc1cc(NC(=O)CSc2nc3ccc(Cl)cc3c(=O)n2-c2ccc(F)cc2)cc(OC)c1OC | 106%
CCCCC(CC)COC(=O)C[N+](C)(C)CCOC(c1ccccc1)c1ccccc1 (stereo not given) | -56.7% (active)
COc1ccc(Cn2nc(-c3cc(OC)c(OC)c(OC)c3)c3c2CCc2cnoc2-3)cc1OC | 16.3%
